# KB-3-1 cytotox: KB-3-1 parental cell cytotoxicity; KB-3-1 viability, CellTiter-Glo ATP luminescence, 72 h; Potency, µM (doses to about 46.1 µM), most hits filed as cytotoxic; 400,000 tested, 1.4% active; AID 1347075; further: nearly all actives have a fitted effect of over 60% in size
#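 Cells are dispensed, compounds pinned in, plates held at 37 °C for 72 h, then CellTiter-Glo is added and luminescence read after 10 minutes. Cell line: parental KB-3-1 in phenol-red-free DMEM, 10% FBS.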
# ATXN viability: viability counter-screen for ATXN expression inhibitors | S2 cells (HEK-293 line with an ATXN2-luciferase reporter) viability, CellTiter-Fluor protease fluorescence, 24 h | Potency, µM (highest dose often 56.7 µM), most hits filed as cytotoxic | 400,000 tested, 0.49% active; further: nearly all actives have a fitted effect of over 40% in size
# HT1080-NT tox: kills 2HG-producing HT-1080-NT fibrosarcoma cells. HT-1080-NT fibrosarcoma viability, CellTiter-Glo ATP luminescence, 48 h. Potency, µM (highest dose often 46.1 µM), most hits filed as cytotoxic. 360,000 tested, 1.6% active;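 further: NT is the 2HG producing partner of a matched IDH1 knockdown line; nearly all actives have a fitted effect of over 55% in size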
#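 HT-1080-NT fibrosarcoma cells (2HG-overproducing), 750 cells/well in RPMI with 5% FBS, dosed after 2 h and incubated 48 h at 37C. CellTiter-Glo luminescence normalized to DMSO and no-cell wells; concentration-response curves fitted and classed.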
# ATXN2 expr inh: inhibitors of ATXN2 expression. HEK-293 ATXN2-luciferase reporter, luminescence, 24 h. Potency, µM (top dose mostly 57 µM), hits mostly inhibitors. 360,000 tested, 0.72% active. AID 1745845; further: nearly all actives have a fitted effect of over 55% in size
#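 ATXN2-luciferase reporter cells (luciferase flanked by upstream and downstream ATXN2 gene portions) were treated 24 h at 37 °C with compounds at up to 57 uM. SteadyGlo luminescence gave expression; GF-AFC fluorescence gave viability.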
# KB-V1 cytotox: kills drug-selected multidrug resistant KB-V1 cells; Potency, µM (titrated, usually from 46.1 µM), hits mostly cytotoxic; KB-V1 MDR cells viability, CellTiter-Glo, 72 h; 400,000 tested, 3.4% active; AID 1347076; further: nearly all actives have a fitted effect of over 60% in size
#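 KB-V1 cells (P-gp-expressing MDR subline of KB-3-1) in phenol-red-free DMEM with 10% FBS were exposed to library compounds over a concentration series for 72 h at 37 degrees C. Viability read by CellTiter-Glo luminescence; concentration-effect curves fitted after normalization.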
# HT1080 IDH1KD tx: toxicity to HT-1080 IDH1 knockdown cells (counter line) | HT-1080 IDH1 knockdown viability, ATP luminescence, 48 h | Potency, µM (series often up to 46.1 µM), hits mostly cytotoxic | AID 686971 | 360,000 tested, 2% active
#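 HT-1080-IDH1KD cells (IDH1 knocked down), 750/well in RPMI with 5% FBS, treated with compound 48 h at 37 degrees C. Viability by CellTiter-Glo luminescence, normalised to DMSO and no-cell wells; concentration-response curves classed.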
# Numbers stand for hits; i = inactive; ? = inconclusive; nt = no result given; [ ] = another dose, or the depositor's remark. Rows were chosen to be rich in hits. Some 6.2% of all compounds tested hit in one or more screens of this group. The call rests on the fitted dose curve; in most records, active means well fitted curve in the direction sought with a large enough effect; inconclusive means small, poorly fitted or top-dose-only effect, or another doubt; inactive means no such curve, though single readings can be large; an effect the other way counts as inactive or inconclusive.
SMILES,KB-3-1 cytotox,ATXN viability,HT1080-NT tox,ATXN2 expr inh,KB-V1 cytotox,HT1080 IDH1KD tx
CCN1CCc2c(OCC(=O)N3N=C(c4cccs4)CC3c3ccc(F)cc3)cccc2C1=O (stereo unspecified),?,i,?,?,?,?
CCC(=O)c1cn([C@H](CCC(OC)OC)CC(=O)OC(C)(C)C)cc1CC,i,i,i,i,i,i
O=C(Nc1ccccc1C(=O)N1CCOCC1)c1cccc(S(=O)(=O)N2CCCC2)c1,i,i,i,i,9.2µM,i
Cn1c(CNc2ccccn2)c(C#N)c2ccccc21,i,i,i,i,23µM,i
COc1cc(/C=C/C(=O)/C=C(O)/C=C/c2ccc(O)c(OC)c2)ccc1O,?,?,?,?,i,?
CCOc1ccc(Br)cc1S(=O)(=O)Nc1ccc(NC(=O)c2ccccc2C)cc1,i,i,i,i,i,i
O=S1(=O)CC(N2CCN(CCO)CC2)CN1Cc1cn(Cc2ccc(C(F)(F)F)cc2)nn1 (stereo unspecified),i,i,i,i,i,i
CC1(C)Cc2ccccc2-c2nnc(SCC(=O)N3CCN(c4ccccc4)CC3)n21,12µM,i,i,?,2.3µM,?
CN(C)c1c(Cl)cc(/C=C/c2ccnc3ccccc23)cc1Br,18µM,nt,nt,nt,16µM,nt
Cc1cccn2c(=O)c3cc(C(=O)NC4CCCCC4)n(C)c3nc12,?,i,i,i,?,i
CSc1nnc(-c2sc3cc(C(F)(F)F)cnc3c2-c2ccccc2)n1C,6.51µM,i,?,i,3.66µM,i[9.24 µM]
CC1CC(=O)NN=C1c1ccc(NCC(C)(C)NCC(O)COc2cc(Cl)ccc2C#N)cc1 (stereo unspecified),nt,i,nt,i,nt,nt
Cc1ccc(-n2nnnc2SCC(=O)N2CCCCC2)cc1,i,i,i,i,9.2µM,i
CC(C)Oc1ccc(CN2CCCC(CO)(Cc3ccc(F)cc3)C2)cc1 (stereo unspecified),i,i,?,i,i,29µM
O=C(Nc1nc(-c2cccs2)c(-c2cccs2)s1)C1(c2ccccc2)CC1,i,i,i,i,18.4µM,i
CC(=O)c1cccc(-c2ccnc3c2CC(C(=O)Nc2ccc(F)c(Cl)c2)O3)c1 (stereo unspecified),?,i,?,?,20.6µM,?
COc1ccc2sc(-c3ccc(SC)cc3)c(-c3ccc(O)cc3)c2c1,?,?,?,22.4µM,?,?
CCNC(=S)NNC(=O)c1csc2c1CCCC2,i,i,i,i,26µM,?
CCOC(=O)Cc1c(C)nc2cc(-c3ccc(C(C)(C)C)cc3)nn2c1C,i,i,nt,i,i,nt
COc1cc(O)sc1C=Nc1ccc(Cl)cc1Cl,i,i,i,nt,20.6µM,i
Cc1c(OCC(=O)N(C)c2ccccc2)ccc2c3c(c(=O)oc12)CCC3,i,i,i,i,9.2µM,i
CCOc1cc(S(=O)(=O)N(Cc2ccccc2)Cc2ccccc2)c(OCC)cc1-n1cnnn1,i,i,i,i,3.66µM,i
COc1cccc(CN(C)C(=O)c2ccc(S(=O)(=O)Nc3ccccc3C)cc2)c1OC,i,?,i,nt,i,i
O=C(NC1CCCC1)C(c1ccccn1)N(C(=O)c1csnn1)C1CCCCC1 (stereo unspecified),i,i,i,i,i,i
COc1ccc(N(CC(=O)Nc2ccc(C)cc2)S(=O)(=O)c2c(C)noc2C)cc1,i,i,i,nt,i,i
SMILES,KB-3-1 cytotox,ATXN viability,HT1080-NT tox,ATXN2 expr inh,KB-V1 cytotox,HT1080 IDH1KD tx
CCOC(=O)C1CCCN(C(=O)/C=C/c2ccc(Cl)cc2)C1 (stereo unspecified),i,i,i,i,i,i
Cc1cnc(SCC2CCCO2)nc1C1CCCN(Cc2nc(-c3ccccc3)cs2)C1 (stereo unspecified),nt,i,nt,nt,nt,nt
Cc1ccc(-c2nnc(N3CCC(C)CC3)c3ccccc23)cc1C,i,i,?,?,?,29µM
Cc1cccc(OCc2nc(CC(=O)Nc3ccc(Cl)cc3)cs2)c1,i,i,nt,i,i,nt
COc1ccc(C(=O)NCCn2cc(SCc3cccc(F)c3)c3ccccc32)cc1OC,?,?,nt,18µM,?,nt
O=C(NCCCN1CCN(c2ccc(F)cc2)CC1)NC12CC3CC(CC(C3)C1)C2,i,i,16.4µM,?,i,14.6µM
CCOC(=O)N1CCN(c2cc(C)c(C(C)=O)cc2F)CC1,i,i,i,i,i,i
O=C(NCCn1cc(SCc2cccc(F)c2)c2ccccc21)c1cccc(C(F)(F)F)c1,i,?,nt,i,21µM,nt
Cc1ccc2nc(-c3cccc(Br)c3)cc(C(=O)NC3=NCCS3)c2c1,i,i,i,i,i,i
CC1Cc2ccccc2N1C(=O)CNCCCN(C)C (stereo unspecified),i,i,i,i,i,i
CCOC(=O)[C@]12CCCC=C1N(CCC1=CCCCC1)C(=O)[C@H](CC(=O)NCc1ccc(OC)c(OC)c1)C2,i,nt,i,nt,?,i
CN(C)c1ccc(/C=N/NC(=O)CNC(=O)c2ccncc2)cc1,i,i,i,i,i,i
COc1ccc(C(=O)Cc2ccc(OC)c(OC)c2)c(OC)c1,i,?,i,i,13µM,i
CC(=O)c1c(C)[nH]c(C(=O)OCC(=O)Nc2ccc3c(c2)OCCO3)c1C,?,i,i,i,20.6µM,i
Cn1c2ccccc2c2c(C(=O)O)cn(C3CCCC3)c(=O)c21,i,i,i,i,i,i
O=C(NCCCn1ccnc1)c1cc2nc(-c3ccc(Br)cc3)cc(C(F)(F)F)n2n1,i,?,23µM,?,i,?
Cc1cnn(CCC(=O)NNC(=S)Nc2ccccc2)c1,i,i,7.08µM,i,?,8.91µM
COc1ccc(Cc2nnc(NC(=O)Nc3ccccc3OC)s2)cc1,?,i,i,i,i,i
Cc1cccc(-c2nc3c(c(SCC(=O)N4CCOCC4)n2)Cc2c(CO)cnc(C)c2O3)c1,15µM,i,?,i,i,?
CC(C)c1c(C(=O)N(C)C2CCN(C)CC2)cnn1-c1nccc(-c2ccco2)n1,nt,i,nt,nt,nt,nt
C[C@@H]1Cn2cnc(C(=O)NCc3ccc(CNC(=O)OC(C)(C)C)cc3)c2C(=O)N1,i,i,i,i,i,i
COc1cc(OC)cc(-c2ccc3ncc4ccc(=O)n(-c5ccc(N6CCNCC6)c(C(F)(F)F)c5)c4c3c2)c1,nt,nt,nt,19µM,nt,nt
CCCn1c2ccccc2c2cnn(CC(=O)NC(CCSC)C(=O)OC)c(=O)c21 (stereo unspecified),i,i,nt,i,i,nt
CCOC(=O)[C@]12CCCC=C1N(Cc1cccc3ccccc13)C(=O)[C@H](CC(=O)NCc1cccc(C(F)(F)F)c1)C2,i,?,?,i,i,i
CCCCOC(=O)c1ccc(Nc2ncnc3nc[nH]c23)cc1,i,i,i,i,i,i

# Screening results (PubChem)
